In the library only some 4.2% were active in any assay of this set; here they are far more common.
ALOX12 inh: inhibitors of human 12S-lipoxygenase ALOX12; purified 12hLO, xylenol orange hydroperoxide absorbance; Potency, µM (highest dose often 108 µM), hits mostly inhibitors; 1.1% of 580,000 active
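Hydroperoxide product was detected by ferrous iron/xylenol orange as the 573 to 405 nm absorbance ratio. Arachidonic acid at 40 uM (final) was turned over for 30 min at room temperature by 150 nM human 12hLO, pH 7.0 Hepes buffer, after 15 min compound preincubation.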
PLK1 PBD inh: PLK1 (human) polo-box domain binding inhibition; P53350; Plk1 PBD binding of FITC phosphopeptide, fluorescence polarization; Potency, µM, usual class: inhibitors; 2.8% of 360,000 active; note: series mostly up to about 57 µM; nearly all actives have a fitted effect of over 65% in size
Sfp inh: Sfp phosphopantetheinyl transferase inhibition. Q9F4F7. Biochemical Sfp PPTase activity, qHTS. Potency, µM, actives largely listed as inhibitors. 3.5% of 310,000 active;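 note: the enzyme is Sfp with the accession as filed and its product quenches rhodamine fluorescence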
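After 15 min at room temperature with compound, 15 nM Sfp received 5 uM rhodamine-CoA plus 12.5 uM BHQ-2-ybbR (50 mM Hepes pH 7.6, 10 mM MgCl2). Rate came from the fluorescence difference over 30 min, ex 525/em 598 nm.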
VDR inhibitor: inhibitors of human vitamin D receptor. P11473. VDR-SRC2-3 peptide fluorescence polarization, 2 h. Potency, µM, usual class: inhibitors. 0.93% of 400,000 active
Target sequence (P11473 whole entry, looked up): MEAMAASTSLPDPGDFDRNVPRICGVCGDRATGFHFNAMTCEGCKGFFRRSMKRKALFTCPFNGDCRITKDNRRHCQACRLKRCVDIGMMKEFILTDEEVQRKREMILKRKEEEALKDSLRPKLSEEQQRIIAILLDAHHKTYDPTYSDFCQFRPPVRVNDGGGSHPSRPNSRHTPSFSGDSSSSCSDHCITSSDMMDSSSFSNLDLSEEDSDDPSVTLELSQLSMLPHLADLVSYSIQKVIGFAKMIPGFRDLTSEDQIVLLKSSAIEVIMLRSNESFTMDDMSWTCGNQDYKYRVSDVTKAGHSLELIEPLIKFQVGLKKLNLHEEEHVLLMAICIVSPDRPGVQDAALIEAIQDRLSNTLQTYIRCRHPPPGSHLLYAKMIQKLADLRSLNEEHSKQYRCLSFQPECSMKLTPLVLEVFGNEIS
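The screen uses fluorescence polarization to detect compounds that interfere with recruitment of the SRC2-3 coactivator peptide to VDR; plates are read after 2 h at room temperature.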
Large screens that a line does not name were inactive. Calls come from the whole dose curve; as a rule, active = well fitted curve in the direction sought with a large enough effect; inconclusive = small, poorly fitted or top-dose-only effect, or another doubt; inactive = no such curve, though single readings can be large; an effect the other way counts as inactive or inconclusive.

CCCNC(=O)N1CCC(Oc2ccccc2-c2nc(-c3ccncc3)no2)C1 (centres undefined)	none (no result: PLK1 PBD inh, Sfp inh, VDR inhibitor)
O=C(N[C@@H](c1ccccc1)[C@@H]1CCCCN1)c1cccc(C(F)(F)F)c1Cl	none (no result: PLK1 PBD inh, Sfp inh, VDR inhibitor)
COc1ccc(C2=CC3=C(Br)C(=O)C(C)(OC(=O)c4ccco4)C(=O)C3=CO2)cc1 (centres undefined)	PLK1 PBD inh 9.5µM, Sfp inh inconclusive, VDR inhibitor 79µM (no result: ALOX12 inh)
CCCNC(=O)CN1C(=O)COc2ccc(S(=O)(=O)N3CCC(C)CC3)cc21	none (no result: PLK1 PBD inh, Sfp inh)
CCc1ccc(N2C(=O)CN(Cc3ccccc3)C2=S)cc1	ALOX12 inh inconclusive
CCOc1ccc(CNC(=O)Cn2nc(C)c3c(C)n(-c4ccc(C)cc4)nc3c2=O)cc1	ALOX12 inh inconclusive, PLK1 PBD inh 30µM
CCCCC(C(=O)NC1CCCC1)N(Cc1ccco1)C(=O)Cn1nnc(-c2ccc(F)cc2)n1 (centres undefined)	PLK1 PBD inh 24µM
O=C(NN=C1CCCCCCC1)c1ccc(F)cc1	PLK1 PBD inh 18.9µM
S=c1[nH]nc(COc2ccccc2)n1/N=C/c1ccncc1	none
COc1ccc(-c2ccc(CCC(=O)Nc3ccccc3OC)o2)cc1	none (no result: PLK1 PBD inh, Sfp inh, VDR inhibitor)
CNC(=O)N1CCC(C2CCN(S(=O)(=O)C(C)C)C2)CC1 (centres undefined)	none (no result: PLK1 PBD inh, Sfp inh, VDR inhibitor)
O=C1c2cc(N3CCOCC3)nc(-c3ccc(F)cc3)c2CN1CC1CC1	ALOX12 inh 31.6µM (no result: PLK1 PBD inh, Sfp inh, VDR inhibitor)
CCOC(=O)/C(=C/c1ccc(F)cc1)NC(C)=O	none
COc1ccc(C=NNC(=S)NC23CC4CC(CC(C4)C2)C3)cc1OC	ALOX12 inh 45µM (no result: Sfp inh)
O=S(=O)(c1ccc(N2CCC(c3ccc(Cl)cc3)=N2)cc1)N(CCO)CCO	ALOX12 inh inconclusive, PLK1 PBD inh 30µM, Sfp inh inconclusive
CCc1nnc(NS(=O)(=O)c2ccc(N/C=C(\C=O)c3nc4cc(Cl)ccc4o3)cc2)s1	ALOX12 inh 8.9µM, PLK1 PBD inh inconclusive
Cc1cccc(C(=O)Oc2ccc(C)c(C)c2)c1	none (no result: PLK1 PBD inh, Sfp inh, VDR inhibitor)
COc1ccc(C2Cn3nnc(-c4noc(-c5ccc(C)s5)n4)c3CO2)cc1 (centres undefined)	none (no result: PLK1 PBD inh, Sfp inh, VDR inhibitor)
O=[N+]([O-])c1cc(/C=N/O)ccc1Sc1ccccc1	ALOX12 inh inconclusive, Sfp inh 71µM
Cc1noc(-c2ccc(OC3CN(C(=O)Cc4cccs4)C3)cc2)n1	ALOX12 inh 7.08µM (no result: PLK1 PBD inh, Sfp inh, VDR inhibitor)
CNC(=S)N/N=C(\C)c1ccc(Cl)c(Cl)c1	ALOX12 inh 40µM, Sfp inh inconclusive
COc1ccc(NC(=O)N/C=C/c2ccco2)cc1	ALOX12 inh inconclusive, PLK1 PBD inh inconclusive, Sfp inh 50µM
CCc1ccc(/C=C/C(=O)c2cc(Br)ccc(=O)c2O)cc1	ALOX12 inh inconclusive, PLK1 PBD inh 21µM, Sfp inh 14µM, VDR inhibitor 20µM
Cc1nc(CN2CCN(C(=O)c3ccc(C(C)(C)C)cc3)CC2)cs1	none
Cc1cc(Cl)ccc1OCC(=O)N(Cc1ccc(Cl)cc1)CC1CCCO1 (centres undefined)	none (no result: PLK1 PBD inh, Sfp inh, VDR inhibitor)
Cc1cc(NC(=O)CCC(=O)N(Cc2ccco2)C(C(=O)NC2CCCC2)c2ccccc2)no1 (centres undefined)	none
O=C(CCc1nnc(CCc2c[nH]c3ccccc23)o1)NC1CCC1	PLK1 PBD inh 24µM, VDR inhibitor inconclusive
Cc1ccccc1NC(=S)Nc1cccc2cnccc12	ALOX12 inh inconclusive, PLK1 PBD inh inconclusive, Sfp inh 3.16µM
COc1ccc(OC)c(NC(=O)CCNS(=O)(=O)c2ccc3[nH]c(=O)oc3c2)c1	none
O=C(NCC1CCOCC1)c1ccccc1C(F)(F)F	none (no result: PLK1 PBD inh, Sfp inh, VDR inhibitor)
COc1ccc(NS(=O)(=O)c2ccc(NC(=S)NC(=O)/C=C/c3ccccc3)cc2)nn1	PLK1 PBD inh inconclusive
C/C(=N\Nc1nnc(-c2ccccc2)c(-c2ccccc2)n1)c1cccc([N+](=O)[O-])c1	Sfp inh 50µM
Cc1c(NC(=O)N(C)C)c(=O)n(-c2ccccc2)n1C	none
Cc1c(-c2ccccc2)c1=O	none (no result: PLK1 PBD inh, Sfp inh, VDR inhibitor)
CC1(C)CC2(CC(c3ccccc3)Oc3cc(O)ccc32)NC(=O)N1 (centres undefined)	none (no result: PLK1 PBD inh, VDR inhibitor)
COc1cccc(CN(C(=O)c2ccc([N+](=O)[O-])cc2)C2CCS(=O)(=O)C2)c1 (centres undefined)	PLK1 PBD inh 12µM, VDR inhibitor inconclusive
CCC1CN(C(=O)N2CCC(C(=O)NCCc3ccccc3OC)CC2)c2ccccc2O1 (centres undefined)	none
CC1(C)C(=O)Nc2ccccc2N1C(=O)COC(=O)c1cccs1	ALOX12 inh inconclusive (no result: Sfp inh)
Cc1nn(C(C)C(=O)NCCCN2CCCCCC2)c(=O)c2c1sc1ccccc12 (centres undefined)	PLK1 PBD inh 27µM
CC(C)CC(NC(=O)C(COCc1ccccc1)NC(=O)OC(C)(C)C)C(=O)NN (centres undefined)	PLK1 PBD inh 27µM
O=C(O)CCc1ccc(-c2ccc(Br)cc2)o1	ALOX12 inh 44.7µM, PLK1 PBD inh inconclusive, Sfp inh 17.8µM, VDR inhibitor inconclusive
O=C(c1ccncc1)N1CCC[C@@]2(CCN(c3ccccc3)C2)C1	ALOX12 inh inconclusive, VDR inhibitor inconclusive (no result: PLK1 PBD inh)
Cc1[nH]c(=S)c(C#N)c(C)c1Cc1ccccc1	ALOX12 inh inconclusive, Sfp inh 18µM, VDR inhibitor inconclusive
O=C(Nc1ccc(F)c(Cl)c1)c1csc(COCCO)n1	none (no result: Sfp inh, VDR inhibitor)
CC(=O)N1CCc2ccc(S(=O)(=O)N3CCCc4ccccc43)cc2C1	none (no result: PLK1 PBD inh, Sfp inh, VDR inhibitor)
Cc1ccc(-n2cccc2/C=C2/C(=N)N3C(=NC2=O)SN=C3S(C)(=O)=O)cc1Cl	ALOX12 inh 14µM, PLK1 PBD inh 27µM, Sfp inh 89µM, VDR inhibitor inconclusive
CNc1nc(-c2ccc3c(c2)CCN3C(=O)c2ccccc2F)c(C)s1	Sfp inh 22.4µM, VDR inhibitor inconclusive
COC(=O)Cc1n[nH]c(=S)[nH]c1=O	Sfp inh 18µM
COc1ccc(NC(=O)c2cc(-c3ccccc3Cl)no2)cc1	none
CC(C)c1nc(SCC(=O)c2ccc(F)cc2)c2ccccc2n1	ALOX12 inh inconclusive, PLK1 PBD inh inconclusive, Sfp inh 32µM, VDR inhibitor inconclusive
COc1cccc(C(=O)NNC(=O)c2ccc(NS(=O)(=O)c3cccs3)cc2)c1OC	none (no result: Sfp inh)
CCOC(=O)C(=NCCOC)NNc1cc(Cl)ccc1Cl	ALOX12 inh inconclusive
O=C1NC(=O)C2C1C(c1cccs1)NN2Cc1ccccc1 (centres undefined)	none
COC(=O)CSc1nc(C(C)C)nc2ccccc12	none
COCCn1nnnc1C(c1cccs1)N1CCN2CCCC2C1 (centres undefined)	ALOX12 inh inconclusive, PLK1 PBD inh 18.9µM
C=CCn1c(O)c(N=Nc2ccccc2C)c2ccccc21	ALOX12 inh inconclusive, Sfp inh 25µM
O=C(CSc1cccc[n+]1[O-])Nc1ccc([N+](=O)[O-])cc1Cl	none
Cn1c(=O)[nH]c(=O)c2c1[nH]c(=S)n2CCCc1ccccc1	ALOX12 inh inconclusive, PLK1 PBD inh 30µM, Sfp inh 14µM, VDR inhibitor 40µM
CCN(C(=O)CSc1nc(C)nc2sc3c(c12)CCC3)C1CCS(=O)(=O)C1 (centres undefined)	none (no result: Sfp inh)
S=c1[nH]nc(CCCc2n[nH]c(=S)o2)o1	PLK1 PBD inh 21µM, Sfp inh inconclusive
O=[N+]([O-])c1cccc(C=NNc2ccccc2)c1	ALOX12 inh 45µM (no result: Sfp inh)
CCOC(=O)c1[nH]c2ccc(F)cc2c1NC(=O)CCC1CCCC1	none (no result: PLK1 PBD inh, Sfp inh, VDR inhibitor)
CCC1=NN2C(=N)/C(=C\c3cccn3-c3c(C)cccc3C)C(=O)N=C2S1	PLK1 PBD inh inconclusive, Sfp inh 56µM
O=C1OC(c2ccccc2)=N/C1=C\C=C\c1ccccc1[N+](=O)[O-]	ALOX12 inh inconclusive, PLK1 PBD inh inconclusive

Screening results from PubChem.
